Experimental data reported in PubChem BioAssay (EPA / NIEHS).
Activity calls are given as the source filed them. How the source made its calls: active means hit-call score of the fitted dose curve at least 0.9, where 1 is the maximum; inactive means score below 0.9.

Assays:
[1] = read-out: Macrophage colony-stimulating factor (MCSF), CSF1 (gene 1435); assay: BSK_CASM3C_MCSF: BioMAP Diversity Plus: CASM3C Assay for Macrophage colony-stimulating factor (MCSF) Biomarker Activity (AID 2283044); conditions: primary human coronary artery smooth muscle cells; actives raise or lower the signal;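 further: M-CSF protein amount quantified by ELISA after 24 h exposure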
[2] = read-out: Low-density lipoprotein receptor (LDLR), LDLR (gene 3949); assay: BSK_CASM3C_LDLR: BioMAP Diversity Plus: CASM3C Assay for Low-density lipoprotein receptor (LDLR) Biomarker Activity (AID 2283045); conditions: primary human coronary artery smooth muscle cells; actives raise or lower the signal;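 further: LDLR protein level on the cell surface quantified by ELISA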
[3] = read-out: Monocyte Chemoattractant Protein-1 (MCP1), CCL2 (gene 6347); assay: BSK_CASM3C_MCP1: BioMAP Diversity Plus: CASM3C Assay for Monocyte Chemoattractant Protein-1 (MCP1) Biomarker Activity (AID 2283046); conditions: primary human coronary artery smooth muscle cells; actives raise or lower the signal;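 further: MCP-1 level quantified by ELISA 24 h after dosing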
[4] = BSK_CASM3C_Proliferation: Cell Proliferation Assessment in the BioMAP Diversity Plus: CASM3C Assay (AID 2283047); conditions: primary human coronary artery smooth muscle cells;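 further: sulforhodamine B total protein stain as relative cell number at 560 nm; sub-confluent cells exposed 48 h before staining; fitted both ways against DMSO so gain or loss of cell number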
[5] = read-out: Monokine induced gamma interferon (MIG), CXCL9 (gene 4283); assay: BSK_CASM3C_MIG: BioMAP Diversity Plus: CASM3C Assay for Monokine induced gamma interferon (MIG) Biomarker Activity (AID 2283048); conditions: primary human coronary artery smooth muscle cells; actives raise or lower the signal;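 further: MIG protein level measured by ELISA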
[6] = read-out: serum amyloid A (SAA), SAA1 (gene 6288); assay: BSK_CASM3C_SAA: BioMAP Diversity Plus: CASM3C Assay for serum amyloid A (SAA) Biomarker Activity (AID 2283049); conditions: primary human coronary artery smooth muscle cells; actives raise or lower the signal;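 further: SAA protein level quantified by ELISA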
[7] = BSK_CASM3C_SRB: Viability Assessment in the BioMAP Diversity Plus: CASM3C Assay (AID 2283050); conditions: primary human coronary artery smooth muscle cells;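 further: cells exposed to compound for 24 h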
[8] = read-out: Thrombomodulin, THBD (gene 7056); assay: BSK_CASM3C_Thrombomodulin: BioMAP Diversity Plus: CASM3C Assay for Thrombomodulin Biomarker Activity (AID 2283051); conditions: primary human coronary artery smooth muscle cells; actives raise or lower the signal;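 further: thrombomodulin protein level measured by ELISA 24 h after dosing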
[9] = read-out: Tissue Factor, F3 (gene 2152); assay: BSK_CASM3C_TissueFactor: BioMAP Diversity Plus: CASM3C Assay for Tissue Factor Biomarker Activity (AID 2283052); conditions: primary human coronary artery smooth muscle cells; actives raise or lower the signal;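 further: cell surface tissue factor protein level read by ELISA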
[10] = read-out: Urokinase-type plasminogen activator receptor (uPAR), PLAUR (gene 5329); assay: BSK_CASM3C_uPAR: BioMAP Diversity Plus: CASM3C Assay for Urokinase-type plasminogen activator receptor (uPAR) Biomarker Activity (AID 2283054); conditions: primary human coronary artery smooth muscle cells; actives raise or lower the signal;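 further: cell-surface uPAR protein level quantified by ELISA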
[11] = read-out: Vascular cell adhesion molecule 1 (VCAM1), VCAM1 (gene 7412); assay: BSK_CASM3C_VCAM1: BioMAP Diversity Plus: CASM3C Assay for Vascular cell adhesion molecule 1 (VCAM1) Biomarker Activity (AID 2283055); conditions: primary human coronary artery smooth muscle cells; actives raise or lower the signal;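 further: VCAM-1 protein level quantified by ELISA on the cells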
[12] = read-out: Collagen III, COL3A1 (gene 1281); assay: BSK_hDFCGF_CollagenIII: BioMAP Diversity Plus: hDFCGF Assay for Collagen III Biomarker Activity (AID 2283056); conditions: primary human foreskin fibroblasts; actives raise or lower the signal
Procedure, shortened: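 hDFCGF primary human dermal fibroblasts; 24 h chemical exposure; collagen III by ELISA; bidirectional curve fit vs DMSO baseline (gain or loss of signal).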

[13] = read-out: Epidermal growth factor receptor (EGFR), EGFR (gene 1956); assay: BSK_hDFCGF_EGFR: BioMAP Diversity Plus: hDFCGF Assay for Epidermal growth factor receptor (EGFR) Biomarker Activity (AID 2283057); conditions: primary human foreskin fibroblasts; actives raise or lower the signal
Procedure, shortened: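 Cell-based multiplexed assay in primary human foreskin fibroblasts. EGFR is read by ELISA 24 h after treatment and compared with DMSO controls.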

[14] = read-out: Interleukin-8 (IL8), CXCL8 (gene 3576); assay: BSK_hDFCGF_IL8: BioMAP Diversity Plus: hDFCGF Assay for Interleukin-8 (IL8) Biomarker Activity (AID 2283058); conditions: primary human foreskin fibroblasts; actives raise or lower the signal
Procedure, shortened: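 ELISA read-out of IL-8 from primary human foreskin fibroblast cultures taken 24 h after dosing; values are bidirectional fits relative to DMSO vehicle.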

[15] = BSK_hDFCGF_Proliferation: Cell Proliferation Assessment in the BioMAP Diversity Plus: hDFCGF Assay (AID 2283059); conditions: primary human foreskin fibroblasts;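 further: curves fitted for both rise and fall of signal versus DMSO baseline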
Procedure, shortened: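 Sub-confluent human foreskin fibroblast cultures receive test chemical […]. Relative cell number is quantified by sulforhodamine B staining (0.1%, after 10% TCA fixation) at 560 nm, with bidirectional fitting referenced to DMSO.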

[16] = read-out: Macrophage colony-stimulating factor (MCSF), CSF1 (gene 1435); assay: BSK_hDFCGF_MCSF: BioMAP Diversity Plus: hDFCGF Assay for Macrophage colony-stimulating factor (MCSF) Biomarker Activity (AID 2283060); conditions: primary human foreskin fibroblasts; actives raise or lower the signal
Procedure, shortened: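 ELISA read-out of M-CSF in human dermal foreskin fibroblast cultures, 24 h after chemical dosing; gain or loss of signal fitted bidirectionally relative to DMSO baseline.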

[17] = BSK_hDFCGF_SRB: Viability Assessment in the BioMAP Diversity Plus: hDFCGF Assay (AID 2283061); conditions: primary human foreskin fibroblasts;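 further: cells exposed to compound for 24 h before the read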
Procedure, shortened: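 Primary human foreskin fibroblasts; 24 h post-dose; fixed 10% TCA, stained 0.1% SRB, A560 read; total protein as overt cytotoxicity measure; curves fit bidirectionally vs DMSO control.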

[18] = read-out: TIMP metallopeptidase inhibitor 1 (TIMP1), TIMP1 (gene 7076); assay: BSK_hDFCGF_TIMP1: BioMAP Diversity Plus: hDFCGF Assay for TIMP metallopeptidase inhibitor 1 (TIMP1) Biomarker Activity (AID 2283062); conditions: primary human foreskin fibroblasts; actives raise or lower the signal
Procedure, shortened: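 ELISA readout of TIMP-1 from human dermal foreskin fibroblast cultures 24 h post-dosing. Curves were fitted in both directions against DMSO baseline, with SRB total-protein staining in parallel cultures as a cytotoxicity check.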

[19] = read-out: Monokine induced gamma interferon (MIG), CXCL9 (gene 4283); assay: BSK_hDFCGF_MIG: BioMAP Diversity Plus: hDFCGF Assay for Monokine induced gamma interferon (MIG) Biomarker Activity (AID 2283063); conditions: primary human foreskin fibroblasts; actives raise or lower the signal
Procedure, shortened: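 Fibroblasts (human foreskin, primary) dosed, 24 h, MIG by ELISA; fit bidirectional vs DMSO.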

[20] = read-out: Interferon-gamma inducible Protein 10 (IP10), CXCL10 (gene 3627); assay: BSK_hDFCGF_IP10: BioMAP Diversity Plus: hDFCGF Assay for Interferon-gamma inducible Protein 10 (IP10) Biomarker Activity (AID 2283053); conditions: primary human foreskin fibroblasts; actives raise or lower the signal
Procedure, shortened: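 Chemical-treated human skin fibroblasts (primary) were sampled at 24 h for IP-10 by ELISA. Both increases and decreases relative to DMSO were scored.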

Measured: AC50

OCCCBr
not listed: [20]
inactive: all other assays above

CCOc1cccc(C2(N3CCN(c4ccccc4)CC3)CCC(C)CC2)c1 (centres undefined)
not listed: [20]
inactive: all other assays above

Nc1ccc(Cl)cc1N
active: [4] 6.89 µM | [8] 5.73 µM | [11] 3.97 µM | [15] 11.2 µM | [16] 6.73 µM
not listed: [20]
inactive: all other assays above

Oc1ccccc1Cl
not listed: [20]
inactive: all other assays above

CCCCC(CC)COC(=O)c1ccc(C(=O)OCC(CC)CCCC)c(C(=O)OCC(CC)CCCC)c1 (centres undefined)
not listed: [20]
inactive: all other assays above

COC(=O)Nc1nc2ccccc2[nH]1
active: [4] 8.49 µM | [10] 9.38 µM | [15] 0.224 µM
not listed: [16] | [20]
inactive: all other assays above

CC(C)(C)OOC(C)(C)CCC(C)(C)OOC(C)(C)C
active: [15] 31.3 µM
not listed: [16] | [20]
inactive: all other assays above

CCC(C)c1ccc(O)cc1 (centres undefined)
not listed: [20]
inactive: all other assays above

CCCCOC(=O)c1ccccc1C(=O)OCc1ccccc1
active: [8] 20 µM | [12] 13 µM | [16] 11.8 µM
not listed: [20]
inactive: all other assays above

O=[N+]([O-])c1ccc(Oc2ccc(Cl)cc2Cl)cc1
active: [12] 12.1 µM | [15] 20 µM | [16] 13.1 µM
not listed: [20]
inactive: all other assays above

O=C(N[C@H](c1ccccc1)[C@@H]1CN2CCC1CC2)c1c(Cl)ccc(C(F)(F)F)c1Cl
active: [2] 25 µM | [4] 25.2 µM | [15] 26.5 µM
not listed: [16] | [20]
inactive: all other assays above

O=C1CCCO1
not listed: [16] | [20]
inactive: all other assays above

O=C(O)C1C2CCC(O2)C1C(=O)O (centres undefined)
active: [3] 21.8 µM | [12] 24.3 µM | [15] 18.6 µM
not listed: [1] | [4] | [16]
inactive: all other assays above

CC(C)(O)c1cnn2c(-c3ccc(F)c(-c4c(F)cccc4C#N)c3)cnc2n1
active: [4] 26.1 µM | [12] 5.96 µM
not listed: [16] | [20]
inactive: all other assays above
